Laboratory results taken from PubChem BioAssay (NCATS).
Inconclusive results are not listed. The source made the active and inactive calls. Unless noted, calls come from the whole dose curve; as a rule, active = well fitted curve in the direction sought with a large enough effect; inconclusive = small, poorly fitted or top-dose-only effect, or another doubt; inactive = no such curve, though single readings can be large; an effect the other way counts as inactive or inconclusive.

Key:
[1] = High Content Imaging Cell-Based qHTS for Inhibitors of the mTORC1 Signaling Pathway in MEF Cells (AID 2667);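 note: Tsc2-/- p53-/- MEFs stably re-expressing wild-type Tsc2 exposed 24 h; series mostly up to about 38 µM; plate controls were DMSO wells for no effect and rapamycin control wells for full effect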
Method in brief: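 MEF (Tsc2-/-, p53-/-, WT Tsc2 re-expressed); cpd 24 h, 37 °C; PFA fix; Alexa-488 anti-p-rpS6 Ser235/236, PI, Hoechst; IN Cell imaging; Hoechst/Alexa-488 intensity ratio; % active cells, thresholds set from rapamycin and DMSO wells.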

[2] = Cytometry Cell-Based qHTS for Inhibitors of the mTORC1 Signaling Pathway in MEF cells (AID 2668);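 note: Tsc2-/- p53-/- mouse embryonic fibroblasts stably re-expressing wild-type Tsc2; percent cells positive for phospho-rpS6 Ser235/236 relative to propidium iodide stain; series mostly up to about 38 µM; plate controls were DMSO wells for no effect and 7.5 nM rapamycin control wells for full effect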
Method in brief: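 WT MEFs (Tsc2-/-, p53-/- stably re-expressing WT Tsc2) in DMEM + 10% FBS received compounds 24 hrs after plating, for 24 hrs at 37 degree Celsius. Fixed cells stained with Alexa-488 anti-phospho-rpS6 Ser235/236 and propidium iodide; laser-scanning cytometry read-out.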

[3] = Validation screen for small molecules that induce DNA re-replication in MCF 10A normal breast cells (AID 463097); note: 0% is about no effect; nearly all actives have a fitted effect of over 60% in size
Method in brief: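 Readout: Hoechst nuclear fluorescence intensity, 405 ex / 500-530 em, by scanning plate imager; re-replication scored as increase in nuclei with elevated DNA content. Cells exposed to compound 48 hr, 37 C, 5% CO2 beforehand.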

[4] = molecular target: Ubiquitin carboxyl-terminal hydrolase 2 (Homo sapiens) (UniProt O75604); experiment: qHTS Validation Assay for Inhibitors of Ubiquitin-specific Protease USP2a Using CHOP2 as the Reporter (AID 463106);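 note: plate controls were DMSO for no effect and full inhibition by NEM for full effect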
Method in brief: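 USP2 core (10nM final) was preincubated with compound for 30min at RT in 20mM Tris-HCl pH 8.0, 2mM CaCl2, 2mM beta-mercaptoethanol, 0.05% CHAPS. Ub-CHOP2 and reporter substrate (25nM each) were added, and fluorescence (Ex 485/Em 531nm) was read after 60min.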

[5] = molecular target: DNA polymerase III PolC-type (Bacillus subtilis (strain 168)) (UniProt P13267); experiment: qHTS Validation Assay for the Inhibitors of DNA Replication in Gram-Positive Bacteria (AID 485295);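 note: PicoGreen fluorescence of double-stranded DNA made on primed circular M13 template; series mostly up to about 57 µM; 0% = DMSO wells and -100% = EDTA-quenched background wells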
Method in brief: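 Reconstituted B. subtilis holoenzyme (Pol III, beta clamp, SSB, primase) was preincubated with compound at room temperature, then given single-stranded circular M13Gori plus dNTPs and NTPs. EDTA-containing PicoGreen stopped the reaction, and dsDNA product was read by fluorescence.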

[6] = molecular target: Tumor susceptibility gene 101 protein (Homo sapiens) (UniProt Q99816); experiment: qHTS Validation Assay for Iinhibitors of HIV-1 Budding by Blocking the Interaction of PTAP/TSG101 (AID 485342; calls by dose curve; note: 0% is about no effect)
Method in brief: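 Tsg101 binding domain (10 uM final) in pH 7.5 HEPES/NaCl/Tween 20/EDTA/TCEP buffer was mixed with pin-transferred compounds, then FITC-labeled PTAP peptide (50 nM final) was added; after 20 min at r.t., fluorescence polarization was read.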

[7] = qHTS Validation Assay to Find Inhibitors of Chronic Active B-Cell Receptor Signaling (AID 485345; active = well fitted curve in the direction sought with a large enough effect in the main read-out, with a control signal flat, not every such curve was filed as active;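 note: 0% = untreated basal cells and 100% = 10 µM MG-132 proteasome inhibitor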)
Method in brief: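 TMD8 ABC-DLBCL cells with dox-inducible green luciferase–IκBα fusion and red native luciferase; compounds 46 uM–3 nM, 4 h at 37C with doxycycline in 0.5% FBS IMDM. Green/red ratio normalized to basal and 10 uM MG-132.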

[8] = molecular target: Beta-2 adrenergic receptor (Homo sapiens) (UniProt P07550); experiment: qHTS validation assay of beta-arrestin-biased ligands of beta2-adrenergic receptor (AID 485366); note: 0% is about no effect
Method in brief: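 Arrestin-recruitment (Tango) reporter: ligand-bound beta2-AR recruits beta-arrestin, releasing tTA, which upregulates luciferase. Titrations of up to 46 microM incubated 18 hr at 37 degrees C before luminescent readout.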

[9] = molecular target: Thioredoxin reductase 1, cytoplasmic (Rattus norvegicus) (UniProt O89049); experiment: qHTS Assay for Substrates of Mammalian Selenoprotein Thioredoxin Reductase 1 (TrxR1) (AID 488772);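 note: NADPH fluorescence in the first read after selenite addition and not the 8 min delta; series mostly up to about 57 µM; 0% is about no effect; a drop in NADPH fluorescence below the no-compound background marks a TrxR1 substrate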
Method in brief: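 Quantitative HTS in Tris-HCl buffer at pH 7.5 with EDTA and Tween-20, using rat TrxR1, 400 uM NADPH and 400 uM selenite (final). A fall in initial NADPH fluorescence relative to background marked substrate behaviour.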

[10] = molecular target: Thioredoxin reductase 1, cytoplasmic (Rattus norvegicus) (UniProt O89049); experiment: qHTS Assay for Inhibitors of Mammalian Selenoprotein Thioredoxin Reductase 1 (TrxR1) (AID 488773); conditions: Potency: inhibition;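 note: drop in NADPH fluorescence over an 8 min run after selenite addition; series mostly up to about 57 µM; % is set by controls: 0 for no effect and ±100 for the full control effect; nearly all actives have a fitted effect of over 40% in size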
Method in brief: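 Steps: enzyme (90 nM) plus NADPH (400 uM final), 5 min at ~22 deg C; compound added, 15 min; selenite (400 uM final) added; fluorescence followed for 8 min. Concentration-response curves derived from the normalized delta values.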

[11] = molecular target: M-phase phosphoprotein 8 (Homo sapiens) (UniProt Q99549); experiment: qHTS Validation Assay for Inhibitors for MPP8 Chromodomain Interactions with Methylated Histone Tails (AID 488949);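 note: AlphaScreen signal from MPP8 chromodomain bound to biotinylated H3K9me3 peptide; top concentration of the series differs between compounds; % is set by controls: 0 for no effect and ±100 for the full control effect; nearly all actives have a fitted effect of over 55% in size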
Method in brief: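 MPP8 (50 nM) was preincubated with biotinylated H3(1-18)K9me3 peptide (50 nM) in PBS pH 7.4, 0.01% Tween-20 for 30 min at room temperature, then with compounds for 30 min; binding was detected by AlphaScreen.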

[12] = molecular target: Chromobox protein homolog 1 (Homo sapiens) (UniProt P83916); experiment: qHTS Validation Assay for Inhibitors of HP1-beta Chromodomain Interactions with Methylated Histone Tails (AID 488953);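 note: loss of AlphaScreen luminescence from HP1-beta binding biotinylated H3K9me3 peptide; series mostly up to about 110 µM; % is set by controls: 0 for no effect and ±100 for the full control effect; nearly all actives have a fitted effect of over 50% in size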
Method in brief: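 Measured as loss of AlphaScreen luminescence from streptavidin donor and nickel acceptor beads (10 ug/mL final) bridging HP1-beta and biotin-H3(1-18)K9me3, each 50 nM. Compounds met the preassembled complex for 30 min at RT.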

[13] = molecular target: Transient receptor potential cation channel subfamily V member 1 (Homo sapiens) (UniProt Q8NER1); experiment: HTS Assay for Compounds that Act as Enhancers of the Vanilloid Receptor 1 (AID 488979); note: 0% is about no effect
Method in brief: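 TRPV1-expressing cells loaded with Fluo-8 calcium dye; compounds added and calcium influx read kinetically for 3 min (agonist phase), then capsaicin at EC20 added and read 2 min more for enhancement. Fluorescence ex 480/em 520 nm.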

[14] = molecular target: Thyrotropin receptor (Homo sapiens) (UniProt P16473); experiment: qHTS Assay for Antagonists of the Thyroid Stimulating Hormone Receptor (AID 488980); note: series mostly up to about 58 µM; 0% is about no effect
Method in brief: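 HEK293 cells transfected with human TSHR, suspended in HEPES-buffered HBSS with 70 uM RO 20-1724, were treated with compounds plus TSH at EC80 (4 nM final). cAMP was measured by competitive HTRF (cryptate anti-cAMP antibody, cAMP-d2 acceptor).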

[15] = molecular target: D(1A) dopamine receptor (Homo sapiens) (UniProt P21728); experiment: HTS Assay for Allosteric Agonists of the Human D1 Dopamine Receptor: Primary Screen for Agonists (AID 488981); note: 0% is about no effect
Method in brief: (§1)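 Tetracycline-induced HEK293 T-REx cells force-coupled to calcium signalling were incubated overnight at 30 C and dye-loaded at room temperature. Calcium flux over 180 s after compound addition flagged agonists; a further 180 s read after EC20 dopamine flagged potentiators.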

[16] = molecular target: D(1A) dopamine receptor (Homo sapiens) (UniProt P21728); experiment: HTS Assay for Allosteric Agonists of the Human D1 Dopamine Receptor: Primary Screen for Potentiators (AID 488982); note: 0% is about no effect
Method in brief: as §1

[17] = molecular target: D(1A) dopamine receptor (Homo sapiens) (UniProt P21728); experiment: HTS Assay for Allosteric Agonists of the Human D1 Dopamine Receptor: Primary Screen for Antagonists (AID 488983);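 note: calcium flux response to an EC80 dopamine challenge measured with no-wash dye; % is set by controls: 0 for no effect and ±100 for the full control effect; nearly all actives have a fitted effect of over 65% in size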
Method in brief: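 Screening of inducible HEK293 T-REx D1 cells: compound first, EC80 dopamine 180 s later, each phase read kinetically for calcium over 180 s.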

[18] = Validation screen for small molecules that induce genotoxicity in human embryonic kidney (HEK293T) cells expressing luciferase-tagged ELG1 (AID 493106); note: potency is the fitted concentration of half-maximal effect
Method in brief: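 Reporter-gene quantitative HTS in HEK293T cells carrying luciferase-tagged ELG1, whose level climbs under genotoxic stress. Compound exposure lasts 16 hr at 37 °C before luciferase detection.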

[19] = molecular target: Thyrotropin-releasing hormone receptor (Homo sapiens) (UniProt P34981); experiment: qHTS for Small Molecule Agonists and Allosteric Enhancers of Human TRH Receptor: Validation Screen for Agonists (AID 493127;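 active = calcium activation more than 3 SD above the typical response in the agonist read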;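 note: intracellular calcium rise by fluo-8 fluorescence before TRH EC20 addition; 0% is about no effect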); conditions: TRH receptor agonist cell assay; at 2 µM; hits give high values
Method in brief: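 Gq-coupled calcium mobilization in TRHR cells after compound addition, monitored kinetically with fluo-8 dye on an FDSS reader.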

Chain of D(1A) dopamine receptor (Homo sapiens) (P21728 whole entry, looked up): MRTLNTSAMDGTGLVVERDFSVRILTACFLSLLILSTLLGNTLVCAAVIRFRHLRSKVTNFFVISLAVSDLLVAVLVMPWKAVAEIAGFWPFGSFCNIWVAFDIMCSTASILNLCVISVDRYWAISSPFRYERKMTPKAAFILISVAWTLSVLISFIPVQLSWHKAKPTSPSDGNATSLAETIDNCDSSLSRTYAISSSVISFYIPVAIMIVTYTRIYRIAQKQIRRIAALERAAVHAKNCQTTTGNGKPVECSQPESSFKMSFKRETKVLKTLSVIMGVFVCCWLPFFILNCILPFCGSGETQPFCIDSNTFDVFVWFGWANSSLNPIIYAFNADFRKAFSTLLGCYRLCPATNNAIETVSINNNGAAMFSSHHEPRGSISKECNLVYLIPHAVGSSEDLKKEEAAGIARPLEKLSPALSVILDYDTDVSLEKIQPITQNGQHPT
Chain of Thioredoxin reductase 1, cytoplasmic (Rattus norvegicus) (O89049 whole entry, looked up): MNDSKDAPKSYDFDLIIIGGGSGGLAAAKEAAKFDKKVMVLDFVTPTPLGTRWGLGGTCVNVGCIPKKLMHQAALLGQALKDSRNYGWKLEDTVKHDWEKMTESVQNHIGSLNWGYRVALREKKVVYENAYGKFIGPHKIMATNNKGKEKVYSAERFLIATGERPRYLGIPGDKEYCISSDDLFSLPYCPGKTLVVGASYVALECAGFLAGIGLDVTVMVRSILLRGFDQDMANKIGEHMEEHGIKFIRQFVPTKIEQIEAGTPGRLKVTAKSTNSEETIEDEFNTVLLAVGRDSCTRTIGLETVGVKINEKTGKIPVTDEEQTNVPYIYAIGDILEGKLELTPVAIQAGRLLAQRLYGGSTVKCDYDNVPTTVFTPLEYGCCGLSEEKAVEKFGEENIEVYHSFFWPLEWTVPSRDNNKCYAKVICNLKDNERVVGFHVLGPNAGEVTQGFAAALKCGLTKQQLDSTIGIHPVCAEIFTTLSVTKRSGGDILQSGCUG
Chain of M-phase phosphoprotein 8 (Homo sapiens) (Q99549 whole entry, looked up): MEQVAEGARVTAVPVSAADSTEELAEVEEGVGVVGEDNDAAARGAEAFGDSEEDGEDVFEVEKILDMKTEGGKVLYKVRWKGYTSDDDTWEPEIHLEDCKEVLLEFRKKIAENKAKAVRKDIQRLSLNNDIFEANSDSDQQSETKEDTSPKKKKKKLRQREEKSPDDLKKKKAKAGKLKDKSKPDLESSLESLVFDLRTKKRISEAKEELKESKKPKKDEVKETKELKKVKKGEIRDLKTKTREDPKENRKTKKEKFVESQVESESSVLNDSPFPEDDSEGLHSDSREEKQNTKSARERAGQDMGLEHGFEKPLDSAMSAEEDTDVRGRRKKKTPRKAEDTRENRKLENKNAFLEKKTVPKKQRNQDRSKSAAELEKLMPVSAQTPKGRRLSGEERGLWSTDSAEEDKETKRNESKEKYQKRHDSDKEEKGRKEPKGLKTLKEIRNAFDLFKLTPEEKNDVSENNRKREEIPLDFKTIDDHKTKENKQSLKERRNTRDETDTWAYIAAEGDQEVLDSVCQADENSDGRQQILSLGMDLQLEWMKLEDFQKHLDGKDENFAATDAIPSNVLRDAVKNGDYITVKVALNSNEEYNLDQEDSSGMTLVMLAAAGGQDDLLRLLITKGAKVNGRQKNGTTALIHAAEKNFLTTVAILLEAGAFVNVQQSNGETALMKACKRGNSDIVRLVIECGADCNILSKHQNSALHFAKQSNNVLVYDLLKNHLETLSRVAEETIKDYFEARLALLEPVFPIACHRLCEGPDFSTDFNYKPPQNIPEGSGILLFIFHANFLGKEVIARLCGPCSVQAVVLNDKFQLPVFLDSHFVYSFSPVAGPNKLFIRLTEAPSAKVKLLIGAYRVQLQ
Chain of Thyrotropin-releasing hormone receptor (Homo sapiens) (P34981 whole entry, looked up): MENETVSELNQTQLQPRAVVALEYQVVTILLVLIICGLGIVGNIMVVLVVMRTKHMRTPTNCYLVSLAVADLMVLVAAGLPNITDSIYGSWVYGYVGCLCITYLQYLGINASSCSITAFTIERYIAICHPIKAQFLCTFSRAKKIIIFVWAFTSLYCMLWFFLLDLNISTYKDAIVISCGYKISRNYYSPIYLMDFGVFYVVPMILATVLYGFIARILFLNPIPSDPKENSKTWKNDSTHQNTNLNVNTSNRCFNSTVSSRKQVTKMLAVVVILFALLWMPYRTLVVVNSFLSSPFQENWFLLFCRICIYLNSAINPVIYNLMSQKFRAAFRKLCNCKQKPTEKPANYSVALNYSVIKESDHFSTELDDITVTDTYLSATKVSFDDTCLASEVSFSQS
Chain of DNA polymerase III PolC-type (Bacillus subtilis (strain 168)) (P13267 whole entry, looked up): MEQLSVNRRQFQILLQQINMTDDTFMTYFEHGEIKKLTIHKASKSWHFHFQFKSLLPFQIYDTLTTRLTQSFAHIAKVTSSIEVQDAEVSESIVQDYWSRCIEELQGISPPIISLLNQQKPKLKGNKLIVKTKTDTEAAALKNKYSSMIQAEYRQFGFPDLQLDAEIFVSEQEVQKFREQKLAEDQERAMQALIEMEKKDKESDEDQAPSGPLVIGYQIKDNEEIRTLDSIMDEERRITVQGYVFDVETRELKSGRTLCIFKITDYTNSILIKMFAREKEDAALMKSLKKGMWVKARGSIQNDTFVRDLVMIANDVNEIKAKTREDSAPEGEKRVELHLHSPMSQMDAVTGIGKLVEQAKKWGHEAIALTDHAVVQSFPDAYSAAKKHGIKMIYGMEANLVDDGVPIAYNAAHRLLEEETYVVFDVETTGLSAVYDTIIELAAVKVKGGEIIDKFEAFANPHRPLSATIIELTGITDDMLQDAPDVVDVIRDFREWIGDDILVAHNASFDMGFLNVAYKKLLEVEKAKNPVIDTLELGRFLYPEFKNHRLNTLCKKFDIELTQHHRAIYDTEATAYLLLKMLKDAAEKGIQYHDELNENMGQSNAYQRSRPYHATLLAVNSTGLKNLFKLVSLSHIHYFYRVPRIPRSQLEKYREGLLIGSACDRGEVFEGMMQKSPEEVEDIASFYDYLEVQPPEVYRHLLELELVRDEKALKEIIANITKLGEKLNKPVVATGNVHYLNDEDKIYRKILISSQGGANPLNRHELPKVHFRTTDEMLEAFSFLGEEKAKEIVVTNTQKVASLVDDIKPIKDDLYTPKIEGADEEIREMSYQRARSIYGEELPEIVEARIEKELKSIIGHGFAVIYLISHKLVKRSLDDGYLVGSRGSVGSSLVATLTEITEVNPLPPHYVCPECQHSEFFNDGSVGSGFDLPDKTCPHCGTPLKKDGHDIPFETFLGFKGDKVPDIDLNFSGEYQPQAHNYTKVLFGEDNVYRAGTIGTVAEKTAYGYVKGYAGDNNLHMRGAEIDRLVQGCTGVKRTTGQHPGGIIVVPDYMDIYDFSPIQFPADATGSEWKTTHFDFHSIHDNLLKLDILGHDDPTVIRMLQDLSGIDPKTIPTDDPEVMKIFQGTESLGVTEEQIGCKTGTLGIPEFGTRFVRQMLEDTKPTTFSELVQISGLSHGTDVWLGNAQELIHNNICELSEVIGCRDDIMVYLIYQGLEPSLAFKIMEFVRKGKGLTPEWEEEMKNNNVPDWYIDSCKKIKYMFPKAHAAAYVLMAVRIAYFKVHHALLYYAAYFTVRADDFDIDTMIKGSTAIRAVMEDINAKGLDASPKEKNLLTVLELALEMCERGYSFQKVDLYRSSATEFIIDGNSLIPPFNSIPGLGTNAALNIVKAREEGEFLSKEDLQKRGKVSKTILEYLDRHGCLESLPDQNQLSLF
Chain of Thyrotropin receptor (Homo sapiens) (P16473 whole entry, looked up): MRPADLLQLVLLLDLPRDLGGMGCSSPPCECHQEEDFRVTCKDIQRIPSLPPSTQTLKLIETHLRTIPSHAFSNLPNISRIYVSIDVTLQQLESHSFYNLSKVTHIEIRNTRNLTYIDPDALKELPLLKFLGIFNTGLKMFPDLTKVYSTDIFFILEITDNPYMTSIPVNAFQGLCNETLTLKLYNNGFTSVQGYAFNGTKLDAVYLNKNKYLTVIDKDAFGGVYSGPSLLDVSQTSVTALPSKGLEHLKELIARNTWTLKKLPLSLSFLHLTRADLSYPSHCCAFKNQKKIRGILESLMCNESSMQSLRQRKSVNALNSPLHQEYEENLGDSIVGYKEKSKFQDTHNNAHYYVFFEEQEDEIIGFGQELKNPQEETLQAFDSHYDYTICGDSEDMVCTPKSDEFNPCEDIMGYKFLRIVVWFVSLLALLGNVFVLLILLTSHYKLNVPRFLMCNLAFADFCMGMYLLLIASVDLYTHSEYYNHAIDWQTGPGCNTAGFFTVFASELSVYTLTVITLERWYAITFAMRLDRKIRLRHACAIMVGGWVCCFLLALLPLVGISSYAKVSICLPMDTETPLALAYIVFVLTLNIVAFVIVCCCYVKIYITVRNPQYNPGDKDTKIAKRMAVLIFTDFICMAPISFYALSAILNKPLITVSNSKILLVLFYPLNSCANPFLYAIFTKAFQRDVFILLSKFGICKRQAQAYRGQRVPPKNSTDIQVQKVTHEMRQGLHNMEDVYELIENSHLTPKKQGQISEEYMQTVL
Chain of Ubiquitin carboxyl-terminal hydrolase 2 (Homo sapiens) (O75604 whole entry, looked up): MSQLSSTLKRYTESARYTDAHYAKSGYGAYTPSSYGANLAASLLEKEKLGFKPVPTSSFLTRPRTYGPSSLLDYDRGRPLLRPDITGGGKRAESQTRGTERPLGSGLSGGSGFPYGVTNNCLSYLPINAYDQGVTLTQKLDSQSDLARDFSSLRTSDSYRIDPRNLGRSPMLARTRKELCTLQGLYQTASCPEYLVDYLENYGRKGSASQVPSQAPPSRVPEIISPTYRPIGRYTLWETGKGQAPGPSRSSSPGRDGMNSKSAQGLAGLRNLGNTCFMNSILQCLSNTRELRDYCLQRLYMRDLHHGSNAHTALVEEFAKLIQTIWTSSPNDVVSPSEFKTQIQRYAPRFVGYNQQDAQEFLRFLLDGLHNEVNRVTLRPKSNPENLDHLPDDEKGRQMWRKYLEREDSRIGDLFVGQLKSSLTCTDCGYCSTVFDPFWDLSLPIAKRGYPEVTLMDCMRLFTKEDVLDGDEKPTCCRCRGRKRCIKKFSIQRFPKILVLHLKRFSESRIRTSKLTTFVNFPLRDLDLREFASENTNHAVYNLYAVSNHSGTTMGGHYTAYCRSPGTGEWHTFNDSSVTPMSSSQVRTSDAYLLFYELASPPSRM

Cc1cccc(/C=C/c2ccccc2)n1
active: Potency [18] 4.11 µM
inactive: Potency [1] | Potency [2] | Potency [3] | Potency [4] | Potency [5] | outcome [6] | outcome [7] | outcome [8] | outcome [9] | Potency [10] | Potency [11] | Potency [12] | outcome [13] | outcome [14] | outcome [15] | outcome [16] | outcome [17] | activation [19] -7%
